Results published in PubChem BioAssay AID651710 (Broad Institute, 2012).
Screen size: about 360,000 compounds; about 1,600 (0.44%) were called active. Shown is part of a subset that was picked to be rich in actives. Unmarked numbers belong to inactive results.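 How the source made its calls: active means every replicate showing at least 50% inhibition; inconclusive means mean inhibition at least 50% but not in every replicate; inactive means the rest.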

Target: DNA repair protein RAD52 homolog (Homo sapiens) (UniProt P43351)
Sequence (P43351 whole entry, looked up): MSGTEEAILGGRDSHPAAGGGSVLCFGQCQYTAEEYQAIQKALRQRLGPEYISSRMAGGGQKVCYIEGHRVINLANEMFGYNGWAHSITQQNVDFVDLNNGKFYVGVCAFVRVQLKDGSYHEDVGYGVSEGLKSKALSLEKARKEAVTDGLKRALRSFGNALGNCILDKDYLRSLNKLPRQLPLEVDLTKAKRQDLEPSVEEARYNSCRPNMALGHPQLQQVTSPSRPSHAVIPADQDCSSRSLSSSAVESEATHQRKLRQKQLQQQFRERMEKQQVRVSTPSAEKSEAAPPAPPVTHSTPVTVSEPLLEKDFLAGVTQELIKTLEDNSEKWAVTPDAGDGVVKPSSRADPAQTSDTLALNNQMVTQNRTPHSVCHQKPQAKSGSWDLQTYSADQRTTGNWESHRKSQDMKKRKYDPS
Assay: RAD52 DNA annealing inhibitors, primary screen, biochemical, FRET, single point, set 2 (AID 651710)
Details: recombinant RAD52 DNA annealing, FRET fluorescence; at 18.7 µM; active compounds read high

How did the inhibition turn out when `C[N+]1(C)CCOC(O)(c2ccc(-c3ccc(C4(O)C[N+](C)(C)CCO4)cc3)cc2)C1` (stereo not given) was run?
The inhibition was 70.8% (active).

How did the inhibition turn out when `O=C(Cc1ccccc1)N1CCCCN2[C@H](C1)[C@H](c1ccc(C#CC3(O)CCCC3)cc1)[C@@H]2CO` was run?
The inhibition was -14.9%.

How did the inhibition turn out when `O=C(Cc1ccncc1)N1CCCCN2[C@@H](CO)[C@H](c3ccc(-c4ccncc4)cc3)[C@@H]2C1` was run?
The inhibition was -1.75%.

How did the inhibition turn out when `CCOc1cccc(=NC2CCCCC2)c2c(C)[nH]c(C)c12` was run?
The inhibition was 79.1% (active).

Which inhibition does the source give for `CC1=CC(=Cc2sc3ccccc3[n+]2C)C=C(C)O1` here?
Its inhibition is 60.3% (active).

With `C[C@@H]1CN([C@H](C)CO)C(=O)CCCn2cc(nn2)CO[C@@H]1CN(C)C(=O)Oc1cccc2ccccc12` as the compound, how does the inhibition read?
The inhibition was -6.69%.

With `O=c1[nH]c2ccccc2n1C1CCN(C(c2ccccc2)c2nnnn2Cc2ccccc2)CC1` (stereo not given) as the compound, how does the inhibition read?
Its inhibition is -11.7%.

How did the inhibition turn out when `N#Cc1cccc(-c2ccc([C@H]3[C@@H](CO)N4CCCCN(C(=O)Cc5cccnc5)C[C@@H]34)cc2)c1` was run?
The inhibition was -17%.

`COc1cccc(-c2ccc([C@H]3[C@H]4CN(C(=O)Cc5ccncc5)CCCCN4[C@H]3CO)cc2)c1` was tested. Which inhibition did it give?
Its inhibition is -63.8%.

How did the inhibition turn out when `O=C(O)[C@H]1[C@H](CO)[C@H]2Cn3c(cccc3=O)[C@@H]1N2C(=O)c1ccccc1` was run?
Its inhibition is 2.96%.

`O=C(Cc1ccncc1)N1CCCCN2[C@H](CO)[C@@H](c3ccc(C#CC4(O)CCCC4)cc3)[C@H]2C1` was tested. Which inhibition did it give?
Its inhibition is 1.26%.

With `O=C(O)[C@H]1[C@H](CO)[C@H]2Cn3c(ccc(-c4ccccc4F)c3=O)[C@@H]1N2C(=O)c1cccnc1` as the compound, how does the inhibition read?
Its inhibition is 6.1%.

How did the inhibition turn out when `COc1ccc2c(c1O)-c1cccc3c1[C@@H](C2)N(C)CC3` was run?
Its inhibition is 60.5% (active).

For `O=C(Cc1ccncc1)N1CCCCN2[C@@H](CO)[C@H](c3ccc(C#CC4(O)CCCC4)cc3)[C@@H]2C1`, which inhibition is on record?
The inhibition was -1.57%.

How did the inhibition turn out when `OC[C@@H]1[C@H]2c3ccccc3NC[C@H]2N1Cc1cccnc1` was run?
Its inhibition is 0.281%.

With `COc1ccc2c(c1)[C@@]13CCCCC1[C@@H](C2)NCC3` (stereo not given in full) as the compound, how does the inhibition read?
The inhibition was -7.04%.

How did the inhibition turn out when `CCC(C)NC1(c2ccccc2)CCCCC1` (stereo not given) was run?
Its inhibition is -8.77%.

With `Clc1ccc([C@@H]2CC3CCC2N3)cn1` (stereo not given in full) as the compound, how does the inhibition read?
The inhibition was -8.46%.

Which inhibition does the source give for `CCCCCCCCCCCCn1ccc(=N)cc1` here?
Its inhibition is 50% (active).

With `COc1ccc(C#Cc2ccc([C@H]3[C@H](CO)N4CCCCN(C(=O)Cc5ccccc5)C[C@@H]34)cc2)cc1` as the compound, how does the inhibition read?
Its inhibition is -26.3%.

With `COC1=C[C@@H]2[C@@H]3Cc4ccc(OC)c(O)c4[C@]2(CCN3C)CC1=O` as the compound, how does the inhibition read?
Its inhibition is -9.71%.

For `O=C(Cc1cccnc1)N1CCCCN2[C@@H](CO)[C@H](c3ccc(C#CC4CCCC4)cc3)[C@@H]2C1`, which inhibition is on record?
The inhibition was 11.6%.

How did the inhibition turn out when `COC(=O)[C@H]1[C@H](CO)[C@H]2Cn3c(ccc(C4=CCCC4)c3=O)[C@@H]1N2C(=O)CC1CC1` was run?
The inhibition was -4.86%.

`COc1c(O)ccc2c1-c1c3c(cc4c1C(C2)N(C)CC4)OCO3` (stereo not given) was tested. Which inhibition did it give?
Its inhibition is 6.1%.

With `O=C(NC[C@@H]1CC[C@H]2NC[C@H]2O1)C1CCCC1` as the compound, how does the inhibition read?
The inhibition was -11.1%.
